Assay results from PubChem BioAssay (NCI).
About 83,000 compounds went through this panel and 20% of them were active in at least one assay; those are over-represented in the sample as a whole.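 48-hour exposure, single concentration, 96-well plates; percent growth endpoint where 0 means no net growth. Active: below 10.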 Active and inactive are the calls of the source.

Assays:
Test in all cases: NCI-60 one-dose screen, 48 h (100 = growth as untreated, 0 = no growth, -100 = all killed)
Details in all cases: 10 µM unless noted
SK-MEL-2 melanoma = tested on: SK-MEL-2 melanoma
EKVX NSCLC = tested on: EKVX NSCLC
SN12C renal = tested on: SN12C renal
UO-31 renal = tested on: UO-31 renal
TK-10 renal = tested on: TK-10 renal
ACHN renal = tested on: ACHN renal
CAKI-1 renal = tested on: CAKI-1 renal
A498 renal = tested on: A498 renal
CCRF-CEM leukemia = tested on: CCRF-CEM leukemia
MOLT-4 leukemia = tested on: MOLT-4 leukemia
SR leukemia = tested on: SR leukemia
RPMI-8226 leukemia = tested on: RPMI-8226 leukemia
OVCAR-8 ovarian = tested on: OVCAR-8 ovarian
OVCAR-5 ovarian = tested on: OVCAR-5 ovarian
OVCAR-4 ovarian = tested on: OVCAR-4 ovarian
SK-OV-3 ovarian = tested on: SK-OV-3 ovarian
IGROV1 ovarian = tested on: IGROV1 ovarian
OVCAR-3 ovarian = tested on: OVCAR-3 ovarian
HS 578T breast = tested on: HS 578T breast
NCI/ADR-RES ovarian = tested on: NCI/ADR-RES ovarian

Measured: growth

O=S(=O)(NCCNc1nccc(-n2cnc3ccccc32)n1)c1ccc(C(F)(F)F)cc1
inactive: SK-MEL-2 melanoma 67.8% | EKVX NSCLC 34.7% | SN12C renal 72.5% | UO-31 renal 39.9% | TK-10 renal 63.4% | ACHN renal 60.8% | CAKI-1 renal 43.1% | A498 renal 56.6% | CCRF-CEM leukemia 57.6% | MOLT-4 leukemia 45.2% | SR leukemia 35.5% | RPMI-8226 leukemia 44.9% | OVCAR-8 ovarian 63.5% | OVCAR-5 ovarian 86.2% | OVCAR-4 ovarian 28.4% | SK-OV-3 ovarian 62.2% | IGROV1 ovarian 66.4% | OVCAR-3 ovarian 72.9% | HS 578T breast 42.9% | NCI/ADR-RES ovarian 55.9%

Cc1ccc(-c2cc3nc(C(Cl)Cl)nc(C)n3n2)cc1
inactive: SK-MEL-2 melanoma 110% | EKVX NSCLC 92.3% | SN12C renal 113% | UO-31 renal 80.9% | TK-10 renal 166% | ACHN renal 87.4% | CAKI-1 renal 96.4% | A498 renal 132% | CCRF-CEM leukemia 98.4% | MOLT-4 leukemia 103% | SR leukemia 113% | RPMI-8226 leukemia 94.6% | OVCAR-8 ovarian 102% | OVCAR-5 ovarian 104% | OVCAR-4 ovarian 118% | SK-OV-3 ovarian 84.2% | IGROV1 ovarian 72.2% | OVCAR-3 ovarian 104% | HS 578T breast 107%

CCN1CCN(Cc2cn(-c3ccc(S(N)(=O)=O)cc3)nn2)CC1
inactive: SK-MEL-2 melanoma 115% | EKVX NSCLC 103% | SN12C renal 104% | UO-31 renal 94% | TK-10 renal 108% | ACHN renal 108% | CAKI-1 renal 96.5% | A498 renal 103% | CCRF-CEM leukemia 104% | MOLT-4 leukemia 104% | SR leukemia 102% | RPMI-8226 leukemia 109% | OVCAR-8 ovarian 102% | OVCAR-5 ovarian 108% | OVCAR-4 ovarian 108% | SK-OV-3 ovarian 105% | IGROV1 ovarian 107% | OVCAR-3 ovarian 112% | HS 578T breast 102%

COC(=O)C(Cc1ccccc1)Nc1nc(NC(Cc2ccccc2)C(=O)OC)nc(N2CCOCC2)n1 (stereo not drawn)
inactive: SK-MEL-2 melanoma 111% | EKVX NSCLC 105% | SN12C renal 104% | UO-31 renal 81.2% | TK-10 renal 103% | ACHN renal 109% | CAKI-1 renal 86.8% | A498 renal 107% | CCRF-CEM leukemia 105% | MOLT-4 leukemia 101% | SR leukemia 100% | RPMI-8226 leukemia 98.5% | OVCAR-8 ovarian 99.6% | OVCAR-5 ovarian 106% | OVCAR-4 ovarian 107% | SK-OV-3 ovarian 103% | IGROV1 ovarian 98.6% | OVCAR-3 ovarian 111% | HS 578T breast 101% | NCI/ADR-RES ovarian 111%

CC1=CC(=O)C2=C(C)CC(OC(=O)CCc3ccccc3)[C@@H]3[C@H](OC(=O)[C@@H]3C)[C@@H]12 (stereo partly drawn)
inactive: SK-MEL-2 melanoma 103% | EKVX NSCLC 102% | SN12C renal 95.3% | UO-31 renal 79.1% | TK-10 renal 102% | ACHN renal 101% | CAKI-1 renal 86.1% | A498 renal 82.4% | CCRF-CEM leukemia 88.7% | MOLT-4 leukemia 83.6% | SR leukemia 86.8% | RPMI-8226 leukemia 74.7% | OVCAR-8 ovarian 96.8% | OVCAR-5 ovarian 95.9% | OVCAR-4 ovarian 91.6% | SK-OV-3 ovarian 91.6% | IGROV1 ovarian 82.7% | OVCAR-3 ovarian 98.6% | HS 578T breast 104% | NCI/ADR-RES ovarian 98.2%

N#Cc1cn(Cc2ccc(Cl)cc2Cl)c(C(=O)c2ccc(Br)cc2)c1N
inactive: SK-MEL-2 melanoma 97.9% | EKVX NSCLC 93.8% | SN12C renal 101% | UO-31 renal 81.6% | TK-10 renal 101% | ACHN renal 99% | CAKI-1 renal 92.3% | A498 renal 86.7% | CCRF-CEM leukemia 108% | MOLT-4 leukemia 98.9% | SR leukemia 99.5% | RPMI-8226 leukemia 111% | OVCAR-8 ovarian 84.5% | OVCAR-5 ovarian 92% | OVCAR-4 ovarian 100% | SK-OV-3 ovarian 90.4% | IGROV1 ovarian 97.3% | OVCAR-3 ovarian 105% | HS 578T breast 90% | NCI/ADR-RES ovarian 88.8%

NC(N)=Nc1ccc(Oc2cccc(Nc3ccc(Cl)cc3)c2)cn1
inactive: SK-MEL-2 melanoma 64.6% | EKVX NSCLC 16.1% | SN12C renal 12.3% | UO-31 renal 39.1% | TK-10 renal 50% | ACHN renal 30.9% | CAKI-1 renal 27.3% | OVCAR-8 ovarian 29.4% | OVCAR-5 ovarian 48.3% | OVCAR-4 ovarian 20.2% | SK-OV-3 ovarian 53.2% | IGROV1 ovarian 14.4% | HS 578T breast 34.1% | NCI/ADR-RES ovarian 56.5%
active: A498 renal -4.07% | CCRF-CEM leukemia -6.22% | MOLT-4 leukemia -12.8% | SR leukemia -57.8% | RPMI-8226 leukemia -41.8% | OVCAR-3 ovarian -14.3%

Cc1ccc(S(=O)(=O)N(CC[C@@H]2C[C@H]2c2cc3ccccc3o2)S(=O)(=O)c2ccc(C)cc2)cc1
inactive: SK-MEL-2 melanoma 102% | EKVX NSCLC 95.3% | SN12C renal 94.6% | UO-31 renal 80% | TK-10 renal 98.6% | ACHN renal 98.2% | CAKI-1 renal 86% | A498 renal 75.8% | CCRF-CEM leukemia 93.3% | MOLT-4 leukemia 88.8% | SR leukemia 128% | RPMI-8226 leukemia 101% | OVCAR-8 ovarian 96.8% | OVCAR-5 ovarian 98% | OVCAR-4 ovarian 76.8% | SK-OV-3 ovarian 101% | IGROV1 ovarian 101% | OVCAR-3 ovarian 108% | HS 578T breast 98.6%

Cc1nn(-c2ccccc2)c2ncnc(N/N=C/c3ccccc3)c12
inactive: SK-MEL-2 melanoma 104% | EKVX NSCLC 89.6% | SN12C renal 81% | UO-31 renal 75.3% | TK-10 renal 113% | ACHN renal 85.8% | CAKI-1 renal 102% | A498 renal 74.1% | CCRF-CEM leukemia 88.3% | MOLT-4 leukemia 87.1% | SR leukemia 98.1% | RPMI-8226 leukemia 105% | OVCAR-8 ovarian 96.7% | OVCAR-5 ovarian 97.5% | OVCAR-4 ovarian 80.4% | SK-OV-3 ovarian 102% | IGROV1 ovarian 81.9% | OVCAR-3 ovarian 83.5% | HS 578T breast 103% | NCI/ADR-RES ovarian 93%

CCO/C=N/C1=C(C#N)C(c2ccc(Cl)cc2)c2sc3c(CC)cccc3c2O1 (stereo not drawn)
active: A498 renal 2.43% | RPMI-8226 leukemia 9.39% | OVCAR-3 ovarian -20.5%
inactive: SK-MEL-2 melanoma 38.8% | EKVX NSCLC 47.8% | SN12C renal 36.3% | UO-31 renal 39.5% | TK-10 renal 60.6% | ACHN renal 40.9% | CAKI-1 renal 40.6% | CCRF-CEM leukemia 16.1% | MOLT-4 leukemia 23.6% | SR leukemia 18% | OVCAR-8 ovarian 28.5% | OVCAR-5 ovarian 36.9% | OVCAR-4 ovarian 76.5% | SK-OV-3 ovarian 58.2% | IGROV1 ovarian 23% | HS 578T breast 18.4%

CCOC(=O)C1=NNC(c2ccc(Cl)cc2)C1C(=O)N1C(=S)NC(=O)C1CC(C)C (stereo not drawn)
inactive: SK-MEL-2 melanoma 110% | EKVX NSCLC 84.5% | SN12C renal 99.4% | UO-31 renal 81.4% | TK-10 renal 164% | ACHN renal 93.3% | CAKI-1 renal 85.2% | A498 renal 95% | CCRF-CEM leukemia 100% | MOLT-4 leukemia 89.5% | SR leukemia 96.8% | RPMI-8226 leukemia 95% | OVCAR-8 ovarian 100% | OVCAR-5 ovarian 101% | OVCAR-4 ovarian 96.5% | SK-OV-3 ovarian 93.5% | IGROV1 ovarian 77.1% | OVCAR-3 ovarian 113% | HS 578T breast 98.6% | NCI/ADR-RES ovarian 99.9%

CS(=O)(=O)c1ccc(-n2cc(/C=N/O)c(-c3ccccc3)n2)cc1
active: IGROV1 ovarian -26.2%
inactive: SK-MEL-2 melanoma 92.3% | EKVX NSCLC 81.7% | SN12C renal 89.5% | UO-31 renal 76% | TK-10 renal 92.5% | ACHN renal 78.4% | CAKI-1 renal 73.8% | A498 renal 83.7% | CCRF-CEM leukemia 33.8% | MOLT-4 leukemia 28.7% | SR leukemia 30.3% | RPMI-8226 leukemia 70.9% | OVCAR-8 ovarian 84.2% | OVCAR-5 ovarian 98.6% | OVCAR-4 ovarian 77.6% | SK-OV-3 ovarian 109% | OVCAR-3 ovarian 94.4% | HS 578T breast 95.4%

CCCCc1nc(/C=N/Nc2nc(Nc3ccccc3)nc(Nc3ccc(S(N)(=O)=O)cc3)n2)c(Cl)[nH]1
inactive: SK-MEL-2 melanoma 65.8% | EKVX NSCLC 102% | SN12C renal 93.6% | UO-31 renal 85.4% | TK-10 renal 112% | ACHN renal 100% | CAKI-1 renal 105% | A498 renal 89.3% | CCRF-CEM leukemia 12.5% | MOLT-4 leukemia 41.4% | SR leukemia 11.5% | RPMI-8226 leukemia 96.7% | OVCAR-8 ovarian 90% | OVCAR-5 ovarian 102% | OVCAR-4 ovarian 80.6% | SK-OV-3 ovarian 114% | IGROV1 ovarian 98.4% | OVCAR-3 ovarian 46.2% | HS 578T breast 77.8%

COc1ccc(-c2nc3cccc(O)c3c(=O)n2Cc2ccccc2)cc1COc1ccc(NC(C)=O)cc1
inactive: SK-MEL-2 melanoma 86.8% [3 µM] | EKVX NSCLC 79.5% [3 µM] | SN12C renal 62.3% [3 µM] | UO-31 renal 74.2% [3 µM] | TK-10 renal 69.4% [3 µM] | ACHN renal 36.2% [3 µM] | CAKI-1 renal 57% [3 µM] | A498 renal 70.5% [3 µM] | CCRF-CEM leukemia 41.6% [3 µM] | MOLT-4 leukemia 15.4% [3 µM] | SR leukemia 27.5% [3 µM] | RPMI-8226 leukemia 44.5% [3 µM] | OVCAR-8 ovarian 49.3% [3 µM] | OVCAR-5 ovarian 64.2% [3 µM] | OVCAR-4 ovarian 83% [3 µM] | SK-OV-3 ovarian 67.2% [3 µM] | IGROV1 ovarian 41.6% [3 µM] | OVCAR-3 ovarian 66.9% [3 µM] | HS 578T breast 63.8% [3 µM] | NCI/ADR-RES ovarian 51.1% [3 µM]

ClC(Cl)c1nc(-c2ccco2)n2nc(-c3ccccc3)cc2n1
active: EKVX NSCLC 4.01% | ACHN renal -23.9% | CAKI-1 renal -19.1% | A498 renal -7.32% | RPMI-8226 leukemia -25.5% | OVCAR-5 ovarian 2.76% | OVCAR-3 ovarian -29.9% | HS 578T breast -2.15%
inactive: SK-MEL-2 melanoma 89.6% | SN12C renal 66.5% | UO-31 renal 35.3% | TK-10 renal 20.3% | CCRF-CEM leukemia 89.8% | MOLT-4 leukemia 66.6% | SR leukemia 87.3% | OVCAR-8 ovarian 31.7% | OVCAR-4 ovarian 36.6% | SK-OV-3 ovarian 51% | IGROV1 ovarian 76.9%

CCCCCc1ccc(S(=O)(=O)Nc2cccc(-c3csc(NC(=O)CCCCCN4CCN(C)CC4)n3)c2)cc1
active: CCRF-CEM leukemia 5.75% | MOLT-4 leukemia 3.35% | SR leukemia -31.4% | RPMI-8226 leukemia -22.5%
inactive: SK-MEL-2 melanoma 98.3% | EKVX NSCLC 71% | SN12C renal 79.8% | UO-31 renal 75.9% | TK-10 renal 107% | ACHN renal 86.4% | CAKI-1 renal 79.5% | A498 renal 78.7% | OVCAR-8 ovarian 81.9% | OVCAR-5 ovarian 88.8% | OVCAR-4 ovarian 71.4% | SK-OV-3 ovarian 97.9% | IGROV1 ovarian 69.6% | OVCAR-3 ovarian 37.1% | HS 578T breast 72.2% | NCI/ADR-RES ovarian 89.8%
